These results are taken from ChEMBL document CHEMBL3988442, “University of Dundee, Small-Polar-MMV Screening Library” (2021).

The structures appear in SMILES notation. Among all 48,000 compounds or so, about 13,000 (27%) showed an effect of 50% or more. The list shows a part of the results.

The test relates to Wolbachia pipientis. Nature of the test: Anti-Wolbachia Cell-Based Screen. In kind it is functional. The arrangement: scale not given: in the data most compounds retested in dose-response had high values. To be noted: 5 µM.
Take `CCc1ccc(C2CC(=O)Nc3c2c(=O)n(C)c2ncnn32)cc1` (stereo unspecified): the “Percent Effect” value was 109.5%.
With `COCCN(C)CCN1CC2(CCN(C3CCOCC3)CC2)OC1=O`, the “Percent Effect” value is reported as -18.87%.
For the molecule `Cc1cc(C)nc(NC2CCN(CCOC(C)C)CC2)n1`, the “Percent Effect” value came to 107%.
As to `COc1ccc(OC)c(-c2csc(-c3cccc(C(=O)O)c3)n2)c1`, the “Percent Effect” value is -14.75%.
Take `Cc1cc(NC(=O)N2CCN(C)CC2C)n(C(C)(C)C)n1` (stereo unspecified): the “Percent Effect” value is recorded as -1.035%.
As to `Cc1ccc(N2CCC3(CC2)COCCN(c2nccs2)C3)nn1.O=C(O)C(F)(F)F.O=C(O)C(F)(F)F`, the “Percent Effect” value stood at 108.8%.
Regarding `CN(C)C(=O)c1cccc(Nc2cnn(C)c2)c1`, the “Percent Effect” value is -3.903%.
On to `CCN(Cc1ccccn1)Cc1cc(Cl)ccc1OC`, for which the “Percent Effect” value came to -5.315%.
As for `CN(C)CCn1ccnc1C1CCN(C(=O)CCc2cccnc2)CC1`, the “Percent Effect” value was -5.205%.
Regarding `Cc1nc2c(cc1C(=O)O)CCN(CC1CC1)CC2.O=C(O)C(F)(F)F.O=C(O)C(F)(F)F`, the “Percent Effect” value is listed as -6.324%.
Take `C=C(C)CNc1ccc(C(=O)N(CC)Cc2nccn2C)cn1`: the “Percent Effect” value is recorded as -22.79%.
Take `CC(CNC(=O)C1(c2ccc(F)cc2)CC1)CN1CCCC1=O` (stereo unspecified): the “Percent Effect” value was -3.318%.
On to `C1CN(c2nc(C3CC3)ns2)CCO1`, for which the “Percent Effect” value is on record as -22.29%.
Turning to `O=C(O)C(F)(F)F.c1c2c(nn1CC1CCOCC1)C(CNC1CCOCC1)OCC2` (stereo unspecified), the “Percent Effect” value was -44.92%.
In the case of `O=C(NCCc1cccs1)[C@]12COC[C@H]1CN(c1ncccn1)C2.O=C(O)C(F)(F)F` it was -26.22%; in that of `CCc1csc(C2CCCN(C(=O)c3ncccn3)C2)n1` (stereo unspecified), 104%.
Regarding `CC(=O)N1CCC(Cc2cnc(-c3c(C)nn(C)c3C)cn2)CC1`, the “Percent Effect” value came out at 190.1%.
Take `CC(C)N(CC(N)=O)Cc1csc(COc2ccc(F)cc2)n1`: the “Percent Effect” value is given as -2.254%.
For `CCN(CC)c1ccc(CNC(=O)c2ccc(=O)[nH]n2)cn1`, the “Percent Effect” value is recorded as -14.62%.
For `Cc1cc(C(=O)N(C)CC(F)(F)C(F)(F)F)ccc1-n1cncn1`, the “Percent Effect” value was -4.765%.
For `CN(CC(=O)N1CCCC1)C(=O)c1ccccc1F`, the “Percent Effect” value is 15.74%.
Consider `CCCc1ncc(CN(C)C2CCCN(CCc3ccccc3)C2)cn1` (stereo unspecified), for which the “Percent Effect” value is -21.26%.
As for `O=C(NC1CCCCNC1=O)c1cc2ccccc2[nH]c1=O` (stereo unspecified), the “Percent Effect” value was 20.65%.
Take `Cc1ncsc1CN1CC[C@H]2OCC[C@@]2(C(=O)N(C)C)C1`: the “Percent Effect” value worked out at 3.882%.
Turning to `Cc1cc(CN(C)CCN(C)c2ccccc2)no1`, the “Percent Effect” value is 9.198%.
For the molecule `CCn1nc(C)c(CCNC(=O)c2coc(CN3CCOCC3)c2)c1C`, the “Percent Effect” value was -5.303%.
As to `CNC(=O)CCc1cc(C)nc(C2CCN(C(=O)CN(C)C)CC2)c1`, the “Percent Effect” value came to 154.4%.
For `CC(C)CCc1cc(C(=O)O)nc2[nH]c(=O)[nH]c(=O)c12`, the “Percent Effect” value was 107.7%.
For `O=C1NC(c2ccccc2)=N[C@@]12CC[C@@H]1CN(Cc3ccco3)C[C@@H]12`, the “Percent Effect” value is 9.656%.
With `O=C1CCCN1Cc1nc(-c2ccsc2)no1` the figure was -0.6709%.
On to `Cc1nc(CN2CCCC2C(=O)OCc2ccccc2)oc1C` (stereo unspecified), for which the “Percent Effect” value is 2.818%.
With `CN1CC[C@@H]2[C@@H]1CCN2Cc1ccc2c(c1)OCO2` the figure was -14.63%; with `COCC(=O)N[C@@H]1CN(Cc2c[nH]nc2-c2cccs2)C[C@H]1O`, 113.8%; with `CCN(CC)C1CCN(C(=O)c2cc3cc(C)cc(C)c3nc2C)CC1.Cl`, 152.2%.
For the molecule `CNC(=O)C1Cc2ccccc2CN1CCCc1ccccc1` (stereo unspecified), the “Percent Effect” value was determined as -8.054%.
`Cc1nc(CN2CCCC(NCCc3ccccc3Cl)C2)no1` (stereo unspecified): the “Percent Effect” value was -3.863%.
For `CCOCc1cccc(S(=O)(=O)N2CCSCC2)c1`, the “Percent Effect” value is 5.017%.
On to `O=C(Cn1cccn1)NCC1(c2ccccc2)CC1`, for which the “Percent Effect” value is reported as 8.498%.
With `Cc1cccc(S(=O)(=O)N2C[C@H]3C[C@H](C(=O)NCC(C)C)[C@@H](C2)O3)c1`, the “Percent Effect” value is -2.145%.
As for `COc1cccc(-c2noc(-c3ccc(NCCCO)nc3)n2)c1OC`, the “Percent Effect” value is on record as 11.35%.
In the case of `COc1ccc(CN2Cc3nnn(C)c3C(COCCN(C)C)C2)cc1.O=C(O)C(F)(F)F.O=C(O)C(F)(F)F` (stereo unspecified), the “Percent Effect” value is given as 106.7%.
In the case of `O=C(COc1coc(CN2CCCCC2)cc1=O)Nc1ccc(Cl)cc1` it was -2.562%; in that of `CCn1ncc2c1C(COCC1CC1)N(Cc1ccccn1)CC2.O=C(O)C(F)(F)F.O=C(O)C(F)(F)F` (stereo unspecified), 3.009%; in that of `COc1ncccc1CN1CCC2(CC1)CC(OCC1CC1)CO2.O=C(O)C(F)(F)F` (stereo unspecified), 103.5%.
For the molecule `C[C@@H]1CN(C(=O)CCCn2nnc(-c3ccc(F)cc3)n2)C[C@]1(C)O`, the “Percent Effect” value is 1.392%.
In the case of `Cc1cncc(C2CCCN(C(=O)c3cn(C)nc3C)C2)n1` (stereo unspecified), the “Percent Effect” value is on record as 117.2%.
As to `CN1CCCc2cc(CNC(=O)c3cccnc3O)ccc21`, the “Percent Effect” value is given as 90.33%.
As for `O=C(CCn1cncn1)N1CC[C@@H](c2ccc3ccccc3c2)[C@H](O)C1`, the “Percent Effect” value amounted to 2.781%.
As for `CCOC(C)c1nc(CN2CCN(c3ncc(C)cn3)CC2)cs1` (stereo unspecified), the “Percent Effect” value worked out at 0.6685%.
In the case of `Cn1c(=O)oc2cc(Nc3ncc(C#N)cc3Cl)ccc21`, the “Percent Effect” value turned out to be -1.67%.
Consider `CCN1C(=O)CCCC12CCCN(C(=O)c1ccsc1)C2` (stereo unspecified), for which the “Percent Effect” value was 0.7078%.
